The list is not random: actives were taken first. Their share in the collection is about 2.1%.
EBV LMP1 NFkB – reduces LMP1-driven NF-kappaB luciferase signal; inhibition, % at 12.5 µM; 350,000 tested, 0.69% active; LMP1-induced NF-kappaB luciferase reporter cells, luminescence; in the data active = inhibition above about 41%;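 note: 0% = neutral control wells and 100% = reference inhibitor control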
MITF TRPM1 inh – MITF TRPM1 promoter inhibition in SK-MEL-5 cells. SK-MEL-5 TRPM1 promoter luciferase, 24 h. inhibition, % at 12.5 µM. 330,000 tested, 0.83% active. AID 488899;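 active = mean inhibition across replicates of 60% or more, whatever share of single replicates reaches that level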
aSyn 5UTR inh – MLPCN primary screen, SNCA 5' untranslated region; alpha-synuclein 5'UTR reporter, inhibitor activity; inhibition, % (tested at 7.5 µM); 300,000 tested, 0.82% active; AID 1813; in the data active = inhibition above about 60%;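 note: H4 neuroglioblastoma cells stably carrying SNCA 5'UTR luciferase fusion; 0% = DMSO wells and 100% = positive control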
PAX8 reporter – inhibitors of PAX8 transcriptional activity in RMG-I cells; RMG-I TPO-luciferase reporter, SteadyGlo, 24 h; inhibition, % at 12.6 µM; 360,000 tested, 1.2% active;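 active = mean replicate inhibition at least 60% with every replicate also reaching 60%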;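 note: luciferase light reporting Pax8 driven TPO promoter activity; plate controls were median of neutral control wells for no effect and mitoxantrone controls for full effect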
Shn3 3UTR inh – inhibitors of Schnurri-3 3'UTR reporter in osteoblasts. Clone20 osteoblast Shn3 3'UTR firefly luciferase, 24 h. inhibition, % at 12.5 µM. 360,000 tested, 0.52% active. AID 588674;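 active = mean inhibition of at least 75% with every replicate also reaching 75%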;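 note: 0% = median of neutral control wells and 100% = pilot-screen positive control compound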
Numbers without * were called inactive; . = not tested or not shown.

SMILES | EBV LMP1 NFkB | MITF TRPM1 inh | aSyn 5UTR inh | PAX8 reporter | Shn3 3UTR inh
Cc1ccc(CCNC(=O)c2ccc(CS(=O)(=O)c3ccccc3C)o2)cc1 | -2.5 | 3.5 | -28.6 | 3.7 | 22.2
O=C(OCC12CC3CC(CC(C3)C1)C2)c1ccc(NCc2cc(O)ccc2O)cc1 | 4.1 | 36.2 | . | 52.3 | 98.3*
CCC(C)Nc1nc(N)c([N+](=O)[O-])c(N2CCCCCC2)n1 (configuration not stated) | -3.7 | 0.8 | 32.5 | 77.5* | 8.9
COc1cc(NC(=O)c2cnc(N)s2)cc(C(=O)Nc2cccc(C(F)(F)F)c2)c1 | 28.2 | . | -50.6 | 56.5 | -30.9
O=C(NC1CCCCCC1)C1CCCN(S(=O)(=O)c2cccs2)C1 (configuration not stated) | -2.5 | -1.9 | -25.0 | . | -5.2
CC(=O)c1ccc(N2CCN(c3ccnc4cc(Cl)ccc34)CC2)cc1 | 47.1* | 10.5 | -0.7 | 20.6 | 46.4
COC(=O)c1cccc2c1-c1ccccc1/C2=N/O | 43.8* | -9.2 | 10.5 | . | 12.1
COc1cc(/C=N/NC(N)=S)cc(Br)c1OCc1ccccc1F | -49.0 | 1.7 | -74.0 | 70.5* | 27.0
COc1ccccc1C1c2ccc3ccccc3c2Oc2ncn(CCN(C)C)c(=N)c21 (configuration not stated) | 47.6* | 69.0* | -11.2 | 21.5 | -3.9
CCCc1nc2oc3c(NCCN(C)C)ncnc3c2c2c1CCCC2 | -32.7 | 75.6* | -30.2 | . | 11.0
O=C(Nc1ccc(Cl)c(S(=O)(=O)N2CCOCC2)c1)c1ccc(OCC2CCCO2)cc1 (configuration not stated) | 17.5 | 72.3* | 9.6 | . | 76.5
CC1(C)Cc2ccccc2-c2nc(-c3ccccc3)oc(=O)c21 | -3.9 | -11.3 | 4.1 | . | -2.8
COc1ccc2c(c1)OC[C@H]1[C@H]2N2C(=O)CN(Cc3ccco3)C(=O)[C@@]2(C)[C@H]1c1ccccc1 | -5.5 | -0.9 | . | -4.1 | 14.0
CCCCCCCNC(=O)C1(CC2CC(c3cccc(Br)c3)=NO2)CCNCC1 (configuration not stated) | -32.6 | 98.9* | -8.8 | 80.3* | 90.9*
c1ccc(CNc2ncnc3ccccc23)cc1 | 22.2 | 5.3 | -3.0 | -26.1 | 83.9
CNc1ncnc2c1ncn2[C@@H]1O[C@H](CO)[C@@H](O)[C@H]1O | 55.1* | -8.7 | . | 0.4 | -19.6
Cc1ccc(NC(=O)c2cc(NC(=O)c3ccco3)ccc2N2CCOCC2)cc1 | 3.8 | -8.2 | 4.1 | . | 22.1
C=CCSc1nccc(-c2cc(Cl)sc2Cl)n1 | 83.6* | -6.8 | -26.7 | . | 6.2
COc1ccc(CCN(C)C(=O)c2cccc(S(=O)(=O)N3CCN(c4ccc(F)cc4)CC3)c2)cc1OC | 18.6 | . | . | 29.3 | 60.9
O=C(Cn1cnc2c(oc3nc4c(cc32)CCCC4)c1=O)Nc1cccc(Cl)c1 | 16.7 | 48.8 | 66.3* | -17.8 | 15.2
O=C1N/C(=C\c2nc3ccccc3s2)c2ccccc21 | . | . | 39.4 | . | .
Cc1ccc(S(=O)(=O)N(C)C[C@H]2OCCCC[C@H](C)Oc3ccc(NC(=O)Nc4c(C)noc4C)cc3C(=O)N([C@@H](C)CO)C[C@H]2C)cc1 | . | . | . | -14.2 | .
CC1CN(S(=O)(=O)c2ccc(C(=O)NCCCn3ccnc3)cc2)CC(C)O1 (configuration not stated) | -37.2 | -2.7 | 104.6* | 12.8 | 3.5
COc1ccc(CCN(C)C(=O)CSc2nc3ccccc3c(=O)n2CC2CCCO2)cc1OC (configuration not stated) | 5.2 | 4.3 | . | 3.5 | 2.6
CCOC(=O)C1=C(C)NC(C)=C(C(=O)OCC)C1c1cn(-c2ccccc2)nc1-c1ccco1 | 75.9* | -0.5 | 26.0 | . | -4.5
SMILES | EBV LMP1 NFkB | MITF TRPM1 inh | aSyn 5UTR inh | PAX8 reporter | Shn3 3UTR inh
COc1cc(C(=O)NC2CCN(C)CC2)ccc1Nc1ncc2c(n1)N(Cc1ccccc1)CCC(=O)N2C | -3.9 | 47.3 | . | -296.3 | -18.2
O=C(c1ccccc1)N1C(=O)C(c2ccccc2)Oc2ccccc21 (configuration not stated) | 3.9 | -0.7 | 81.7* | -3.3 | 9.1
CC(C)c1nnc(NC(=O)c2ccc(N3C(=O)CCC3=O)cc2)s1 | 85.5* | -14.0 | -25.7 | -87.7 | -34.3
CC(C)C[C@@H]1NC(=O)[C@H]2C[C@@H](C(=O)NCCCCCNC(=O)CS)[C@@H](c3cccc(OCCO)c3)N2C1=O | . | . | . | 3.9 | .
CN(C[C@H]1N[C@@H](CO)[C@@H]1c1ccccc1)C(=O)c1ccccn1 | . | . | . | -19.1 | .
COC(=O)c1ccc(-n2c(C)cc(C(=O)CCl)c2C)cc1 | 7.3 | 87.3* | 31.7 | 18.7 | 33.3
COc1ccc(NC(=O)C(=O)c2cn(CC(=O)N3CCCC3)c3ccccc23)cc1 | 10.2 | 16.0 | 104.6* | 50.5 | -0.9
O=C1C(O)=C(O)C(=O)c2ccccc21 | -4.3 | 36.9 | . | . | -0.9
Cc1cccc(COc2ccccc2C(=O)N(C)CC(=O)Nc2cccc(F)c2)c1 | -3.5 | 7.1 | . | 4.5 | 5.2
CC(NC(=O)/C(C#N)=C/c1ccc([N+](=O)[O-])o1)c1ccccc1 (configuration not stated) | -5.8 | 58.3 | -54.3 | 46.4 | 94.3*
O=C(O)c1ccc(NC2=C/C(=N/S(=O)(=O)c3cccs3)c3ccccc3C2=O)cc1 | -5.7 | . | . | 36.3 | 17.5
Cc1cnc(NC(=O)c2ccc(OCC3CCCO3)cc2)s1 (configuration not stated) | 47.1* | 26.3 | 79.1* | 24.2 | 26.3
CC1Oc2ccccc2N(CC(=O)c2ccccc2)C1=O (configuration not stated) | -8.4 | -21.2 | -31.1 | . | 5.5
COC(=O)C1=C(COc2ccccc2)NC(=O)NC1c1ccc2ccccc2c1 (configuration not stated) | . | . | 36.4 | 14.7 | .
C[C@@H]1CCCCO[C@@H](CN(C)S(=O)(=O)c2ccccc2)[C@H](C)CN([C@H](C)CO)C(=O)c2cc(NC(=O)Nc3ccc(F)cc3)ccc2O1 | . | . | . | 73.2* | .
C[C@@H]1CCCCO[C@@H](CN(C)Cc2ccc(C(F)(F)F)cc2)[C@H](C)CN([C@H](C)CO)C(=O)c2cc(NC(=O)Cc3ccccc3)ccc2O1 | . | . | . | 90.7* | .
CCOC(=O)c1ccc(NC(=O)CNS(=O)(=O)c2ccccc2)cc1 | -2.9 | 16.9 | . | . | -1.1
C[n+]1ccc(/C=C/c2ccccc2O)c2ccccc21 | 13.0 | 2.4 | -14.5 | 2.8 | 13.6
CCCC(=O)Nc1ccc2c(c1)C(=O)N(C)C[C@@H](OC)[C@H](C)CN(Cc1ccc(-c3ccccn3)cc1)[C@H](C)CO2 | . | . | . | 75.8* | .
